Where “and” joins values, the source holds several entries; their conditions need not be identical. Equal values may be shown once. This is part of a sample that, as a whole, favours compounds with a hit. Of some 83,000 tested, about 20% had one in any assay.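 Negative percent growth values reflect cell death: -40 means 40% of the cells present at the start died, and -100 means all died.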 Calls of active or inactive are those of the source. How the source made its calls: active means growth percent below 10; inactive means the rest.
Key:
Experiment in all cases: NCI-60 one-dose screen, 48 h (100 = growth as untreated, 0 = no growth, -100 = all killed)
[1] = system: HT29 colon; details: 10 µM unless noted
[2] = system: SNB-75 CNS; details: 10 µM unless noted
[3] = system: SNB-19 CNS; details: 10 µM unless noted
[4] = system: U251 CNS; details: 10 µM unless noted
[5] = system: PC-3 prostate; details: 10 µM unless noted
[6] = system: SK-MEL-5 melanoma; details: 10 µM unless noted
[7] = system: UACC-62 melanoma
[8] = system: LOX IMVI melanoma; details: 10 µM unless noted
[9] = system: SK-MEL-28 melanoma; details: 10 µM unless noted
[10] = system: SK-MEL-2 melanoma; details: 10 µM unless noted
[11] = system: EKVX NSCLC; details: 10 µM unless noted
[12] = system: SN12C renal; details: 10 µM unless noted
[13] = system: UO-31 renal; details: 10 µM unless noted
[14] = system: TK-10 renal
[15] = system: ACHN renal; details: 10 µM unless noted
[16] = system: CAKI-1 renal; details: 10 µM unless noted
[17] = system: A498 renal; details: 10 µM unless noted
[18] = system: CCRF-CEM leukemia; details: 10 µM unless noted
[19] = system: MOLT-4 leukemia; details: 10 µM unless noted
[20] = system: SR leukemia; details: 10 µM unless noted

Measured: growth

c1ccc(Nc2nnc(-c3cc(-c4cccnc4)n(-c4ccccc4)n3)s2)cc1
active: [1] 3.7%
inactive: [2] 102% | [3] 102% | [4] 69.5% | [5] 82.4% | [6] 69.9% | [7]; 10 µM unless noted 84.1% | [8] 69.8% | [9] 106% | [10] 96.5% | [11] 83% | [12] 87.7% | [13] 56.9% | [14]; 10 µM unless noted 88.6% | [15] 81.7% | [16] 46.4% | [17] 74.4% | [18] 72.6% | [19] 56.5% | [20] 67.1%

Cn1c(=O)c2nc(SCc3ccccc3)n(C)c2n(C)c1=O
inactive: [1] 113% | [2] 104% | [3] 89.4% | [4] 101% | [5] 102% | [6] 101% | [7]; 10 µM unless noted 109% | [8] 99.1% | [9] 119% | [10] 101% | [11] 123% | [12] 90.4% | [13] 98.3% | [14]; 10 µM unless noted 111% | [15] 99.1% | [16] 119% | [17] 77.3% | [18] 122% | [19] 106% | [20] 83.3%

N#Cc1c(N2CCOCC2)nc2sc3cc(Cl)ccc3n2c1=N
inactive: [1] 98.5% | [2] 63.7% | [3] 77.8% | [4] 96.6% | [5] 75.9% | [6] 78.3% | [7]; 10 µM unless noted 89.4% | [8] 93% | [9] 103% | [10] 103% | [11] 91.1% | [12] 99.8% | [13] 63.3% | [14]; 10 µM unless noted 160% | [15] 98.3% | [16] 111% | [17] 121% | [18] 126% | [19] 109% | [20] 108%

Cc1nn(-c2ccccc2)c2nc(Cl)c(/C=C/C(=O)c3ccccc3)c(-c3ccccc3)c12
inactive: [1] 103% | [2] 89.4% | [3] 98.9% | [4] 104% | [5] 101% | [6] 96.3% | [7]; 10 µM unless noted 102% | [8] 96.1% | [9] 109% | [10] 96.4% | [11] 107% | [12] 102% | [13] 82.4% | [14]; 10 µM unless noted 121% | [15] 104% | [16] 97.8% | [17] 112%

Cc1cc2cn3c4cccnc4[nH]c(=O)c3c2cc1C
active: [1] -76.3% | [4] -71.2% | [8] -68.5% | [18] 4.5%
inactive: [2] 79.3% | [3] 56.4% | [5] 67.7% | [6] 44.4% | [7]; 10 µM unless noted 61.2% | [9] 86.6% | [10] 58.2% | [11] 76.7% | [12] 22.5% | [13] 58.9% | [14]; 10 µM unless noted 61.3% | [15] 82.1% | [16] 75.7% | [17] 95.8% | [19] 18.4%

Cn1cc(-c2csc(-c3cn(C)c4ncccc34)n2)c2cccnc21
inactive: [1] 98.7% | [2] 75.7% | [3] 94% | [4] 96% | [5] 86.9% | [6] 84.9% | [7]; 10 µM unless noted 79.4% | [8] 95% | [9] 101% | [10] 107% | [11] 86.6% | [12] 93.1% | [13] 91.9% | [14]; 10 µM unless noted 92.2% | [15] 99.7% | [16] 83.3% | [17] 76.1% | [18] 87.3% | [19] 95.7%

O=C1c2nsnc2C(=O)c2c(F)c(F)c(F)c(F)c21
active: [1] -54.8% | [2] -76.4% | [3] -86.8% | [4] -76.3% | [5] 7.59% | [6] -61.1% | [7]; 10 µM unless noted -86.9% | [8] -49.4% | [9] -92.5% | [10] -75.4% | [11] -13.9% | [12] -94.8% | [13] -86.9% | [14]; 10 µM unless noted -98.9% | [15] -97.3% | [16] -75.9% | [18] 6.36% | [19] -26.6%
inactive: [17] 10.1%

O=c1[nH]c(=O)n(C2CC(O)C(CO)O2)cc1C(F)(F)F (stereo not given)
inactive: [1] 68.7% | [2] 57.6% | [3] 55.6% | [4] 42% | [5] 74.8% | [6] 29.8% | [7]; 10 µM unless noted 29.6% | [8] 18.3% | [9] 75.2% | [11] 86.6% | [12] 28.6% | [13] 23.5% | [14]; 10 µM unless noted 64.8% | [15] 24.6% | [16] 66.2% | [17] 42.3% | [19] 31.8%
active: [10] -17.8% | [18] -30.2% | [20] -24.8%

c1ccc(-c2nn[nH]n2)c(-c2ccc(CN3CCN(c4nsc5ccccc45)CC3)cc2)c1
inactive: [1] 58.6% | [2] 91.1% | [3] 98.3% | [4] 85.5% | [5] 84.7% | [6] 97.2% | [7]; 10 µM unless noted 91.4% | [8] 102% | [9] 113% | [10] 120% | [11] 106% | [12] 92.6% | [13] 103% | [14]; 10 µM unless noted 103% | [15] 98.7% | [16] 84% | [17] 85.1%

c1ccc2c(c1)[nH]c1c2cc[n+]2cc3c(cc12)CCCC3
active: [7]; 100 µM -23.2% and -48.3% | [10] -8.25% | [14]; 100 µM -97.9% and -92.5% | [18] 1.33% | [19] 2.41%
inactive: [1] 18.5% | [2] 77.3% | [3] 35.1% | [4] 16.3% | [5] 22.8% | [6] 18.3% | [7]; 10 µM 29.6% | [8] 19.5% | [9] 32.7% | [13] 82.1% | [14]; 10 µM 69.2% | [15] 66.2% | [17] 97.3% | [20] 10.6%

Cn1cc(-c2nc(-c3c[nH]c4ncccc34)cs2)c2cccnc21
inactive: [1] 73.1% | [2] 47.1% | [3] 82.5% | [4] 71.6% | [5] 76.6% | [6] 57.8% | [7]; 10 µM unless noted 58.6% | [8] 54.3% | [9] 90.6% | [10] 52.7% | [11] 50.5% | [12] 84.4% | [13] 52.9% | [14]; 10 µM unless noted 31% | [15] 41.4% | [16] 28.3% | [17] 50.1% | [18] 65.3% | [19] 69.3%

Cc1ccc(NC(=O)CSc2nnc3n(Cc4ccccc4)c(=O)c4c(C)c(C(N)=O)sc4n23)cc1
active: [2] -46.4% | [14]; 10 µM unless noted -24.4% | [17] 6.08%
inactive: [1] 35% | [3] 68.6% | [4] 38.3% | [5] 81.5% | [6] 77.1% | [7]; 10 µM unless noted 55.8% | [8] 59.9% | [9] 13.9% | [10] 44.4% | [11] 91.7% | [12] 58.5% | [13] 81.9% | [15] 75.6% | [16] 91.7%

COc1cccc(CCC2C(=O)CCCC2=O)c1
inactive: [1] 111% | [2] 108% | [3] 96.8% | [4] 109% | [5] 104% | [6] 104% | [7]; 10 µM unless noted 103% | [8] 117% | [9] 119% | [10] 112% | [11] 116% | [12] 106% | [13] 84.3% | [14]; 10 µM unless noted 115% | [15] 103% | [16] 106% | [17] 131% | [18] 102% | [19] 92.1% | [20] 99.1%

Cc1nn(-c2ccc(Br)cc2)c2nc3c(nc12)C(=O)C(=O)c1ccccc1-3
inactive: [1] 99.8% | [2] 85.7% | [3] 92.5% | [4] 103% | [5] 87.7% | [6] 89.6% | [7]; 10 µM unless noted 90.6% | [8] 88.1% | [9] 96.3% | [10] 102% | [11] 80% | [12] 95.5% | [13] 63.7% | [14]; 10 µM unless noted 140% | [15] 93.1% | [16] 94.9% | [17] 106%

CCC(CCC(C)C1CCC2C3CC=C4CC(O)CCC4(C)C3CCC12C)C(C)C (stereo not given) (tested in a mixture with another compound)
inactive: [1] 98.9% | [2] 119% | [3] 98.6% | [4] 90.2% | [5] 45.8% | [6] 96% | [7]; 10 µM unless noted 95% | [8] 99.1% | [9] 91.7% | [10] 24.3% | [11] 115% | [12] 84.4% | [13] 93.6% | [14]; 10 µM unless noted 139% | [15] 88% | [16] 108% | [17] 104% | [18] 60% | [19] 70.6% | [20] 101%

Cc1nn(-c2ccccc2)c2ncc3c(c12)C(=O)N(Cc1ccccc1)C3=O
active: [2] -27.1% | [4] 8.03% | [13] -30.5% | [14]; 10 µM unless noted -26% | [15] -21.7% | [16] -0.521% | [17] -10.2%
inactive: [1] 53.5% | [3] 47.9% | [5] 75.2% | [6] 99.5% | [7]; 10 µM unless noted 75% | [8] 37.2% | [9] 91.9% | [10] 113% | [11] 37.3% | [12] 23.7%
